# Shown are actives, neighbours in structure and some others; about 4.7% of the full set was active somewhere.
# SKKanGAS inh: S. pyogenes SKKanGAS growth inhibitors in kanamycin, primary screen, streptokinase expression inhibitor project, SKKanGAS strain, BacTiter-Glo luminescence; inhibition, % at 7.5 µM; hit rate 1.3% among 300,000; 6 h;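 active = mean replicate score, as percent of positive control median, at least 50; inconclusive = mean below 50 but one replicate at or above 50; inactive = mean and every replicate below 50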;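 note: strain carries kanamycin resistance gene driven by streptokinase promoter and grows in 40 µg/ml kanamycin; loss of luminescence reflects streptokinase promoter inhibition or plain growth inhibition; 0% = median of DMSO wells and 100% = positive control at its reference dose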
# TIM10 inh: growth inhibitors of isogenic TIM10 control yeast, primary screen, counter-screen for tim10-1 yeast inhibitor project, luminescence, uHTS. S. cerevisiae TIM10 strain growth, BacTiter-Glo luminescence, 24 h. inhibition, % at 10 µM. hit rate 1.4% among 330,000. AID 463195, 2010;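 active = inhibition of 40% or more at the single tested concentration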;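 note: wild-type TIM10 isogenic control strain grown at permissive 25 °C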
# tim23-1 inh: growth inhibitors of tim23-1 mutant yeast, primary screen, luminescence, uHTS; hit rate 1.3% among 330,000; inhibition, % at 20 µM; S. cerevisiae tim23-1 growth, BacTiter-Glo luminescence, 24 h;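 active = growth inhibition of the mutant yeast at or above 50%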;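 note: temperature-sensitive mutant grown at 25 °C; plate controls were DMSO-treated mutant yeast for no effect and medium wells lacking yeast for full effect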
# tim10-1 inh: growth inhibitors of tim10-1 mutant yeast, primary screen, luminescence, uHTS; hit rate 2.2% among 330,000; S. cerevisiae tim10-1 ts strain growth, BacTiter-Glo, 24 h; inhibition, % at 20 µM; AID 463190, 2010;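 active = inhibition of at least 40%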;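 note: mutant grown at 25 °C; 0% = DMSO wells with yeast and 100% = wells holding no yeast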
# Calb FLC: C. albicans growth inhibition with fluconazole, primary screen, CaCi-2 strain, Alamar Blue fluorescence; C. albicans CaCi-2 (fluconazole-resistant clinical isolate) + fluconazole, 48 h; growth inhibition, % (no concentration beside the values); hit rate 0.57% among 300,000; AID 1979, 2009;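 active = growth inhibition above about 58% in most replicates, limit read from the data, passing the limit was not always enough; inconclusive = exactly half the replicates above a set limit; inactive = most replicates below a set limit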;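 note: all wells also contain fluconazole at 8 µg/ml as a sub-toxic cotreatment; 0% = median of DMSO wells and 100% = median of geldanamycin control wells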
# PfHsp90 yeast 2: growth inhibition of PfHsp90-expressing yeast, primary screen, antimalarial PfHsp90 inhibitor project, S. cerevisiae, BacTiter-Glo luminescence, single point, set 2; BacTiter-Glo ATP, 48 h; yeast lacking PDR1 and PDR3 efflux regulators; inhibition, % at 9.4 µM; hit rate 0.32% among 310,000; AID 504621, 2011;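 active = every replicate shows inhibition above about 80%, whatever the replicate mean, limit read from the data; inconclusive = mean inhibition reaches the set limit but some replicate falls short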;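 note: 0% = DMSO neutral controls and 100% = 20 µM radicicol positive controls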
# The depositor's hits bear a star; u = inconclusive; x = not tested or not shown.
SMILES,SKKanGAS inh,TIM10 inh,tim23-1 inh,tim10-1 inh,Calb FLC,PfHsp90 yeast 2
N#Cc1c(N)nc2c(c1-c1ccc(F)cc1)c(=O)nc1sccn12,-1,-7,12,-3,29,x
CCCCN(CCCC)c1cc(C)nc(-c2ccccc2O)n1,54*,-9,3,18,-8,-6
C=CCOc1ccc(/C=C/C(=O)OCC(=O)NCc2ccco2)cc1,-11,6,17,1,13,17
Cn1c(Cl)c(/C=N/OC(=O)c2ccccc2Cl)c2ccccc21,-10,-3,11,10,2,-17
COc1cccc(C(=O)Nc2nnc(-c3cccs3)o2)c1,77*,1,1,12,4,-5
Nc1c(S(=O)(=O)c2cccc(Cl)c2)c2nc3ccccc3nc2n1/N=C/c1ccc(O)c(O)c1,95*,10,33,20,85*,x
COc1cc(-c2ccc(NC(=O)NC3CC3)c(OC)c2)ccc1NC(=O)NC1CC1,55*,-7,-16,-16,x,x
CC(C)(C)c1ccc2c(c1)OC(C(=O)N/N=C/c1ccc([N+](=O)[O-])o1)CO2 (stereo unspecified),66*,6,28,-49,10,x
CSc1ncccc1C(=O)N1CCN(S(=O)(=O)c2cc(C)ccc2C)CC1,-1,15,13,7,5,-4
COc1ccc(NC(=O)c2ccc(C)cc2)c[n+]1[O-],-1,x,x,x,3,11
Cc1ccc(C)c(OCC(O)CN2CCC(Cc3ccccc3)CC2)c1 (stereo unspecified),-13,-56,-77,-130,11,-13
N=C1/C(=C\c2ccc(SCc3ccccc3)o2)C(=O)N=C2SC=NN12,2,12,10,26,78*,-14
COc1ccc(/C=N/n2c(SC)nnc(C(C)(C)C)c2=O)cc1,4,0,18,7,-12,3
COCc1cc(=O)[nH]c(Nc2nc3ccccc3o2)n1,53*,5,0,8,19,-12
Cc1ccc(OCCn2c(=S)[nH]c3ccccc32)c(C(C)C)c1,101*,38,39,14,-6,19
COc1ccc(C)cc1Nc1n[n+](-c2ccccc2)c(-c2ccc(OC)c(OC)c2OC)s1,3,-2,-16,-7,92*,0
O=C(NCCc1ccccc1)c1ccco1,-4,-4,6,4,5,-7
N#Cc1nc(-c2ccc(OCc3ccccc3Cl)cc2)oc1NCCCn1ccnc1,74*,8,35,26,16,x
Cc1nc(Br)c(Br)c(C)c1Br,1,-2,5,-1,-1,-8
CCCCN1C(=O)/C(=C/C=C2\Oc3ccccc3N2CC)SC1=S,1,x,x,x,17,99*
Cc1cc(N2C(=O)C(O)=C(C(=O)c3cccs3)C2c2ccc(F)cc2)no1 (stereo unspecified),2,4,-5,6,1,15
C/C(=N/NC(=O)c1cccs1)c1c(C)[nH]n(-c2nc3ccccc3s2)c1=O,55*,11,11,38,u,73
COc1ccc(C)cc1NC(=O)NNC(=O)c1cc2ccccc2cc1O,-1,15,14,24,93*,-9
COc1ccc(C(=O)CSc2[nH]c(=O)cc(C(F)(F)F)c2C#N)cc1,66*,-23,11,1,31,-21
COc1cc(CN2CCN(Cc3ccc(C(F)(F)F)cc3)CC2)cc(OC)c1OC,-3,-4,11,1,-4,3
SMILES,SKKanGAS inh,TIM10 inh,tim23-1 inh,tim10-1 inh,Calb FLC,PfHsp90 yeast 2
O=C(Nc1nnc(C2CC2)o1)c1ccc(S(=O)(=O)N2CCCc3ccccc32)cc1,91*,30,27,27,u,-35
O=C(c1ccccc1)c1cc(Cl)ccc1N1C(=O)C=CC1=O,x,x,x,x,x,107*
Oc1ccc(CN2CCC(Cc3ccccc3)CC2)c2cccnc12,-18,2,13,-14,112*,x
COc1ccccc1-c1cn[nH]c1-c1ccc(OCc2ccc(F)cc2)cc1O,51*,21,30,11,-6,-3
COc1ccccc1CNC(=O)[C@@H](NC(=O)C1CCN(C(=O)[C@@H]2CCCN2C(=O)OC(C)(C)C)CC1)C(C)C,0,9,18,10,-11,-11
CC(C)C[C@H](NC(=O)c1nc[nH]c1C(=O)NC(c1ccccc1)c1ccccc1)C(=O)OC(C)(C)C,60*,13,12,10,-6,24
COc1ccccc1N1CCN(C(=O)CN2C(=O)c3cccc4cccc(c34)C2=O)CC1,-2,20,29,30,6,-19
Cc1ccc2nc(-c3ccncc3)cc(-c3ccccc3)c2c1,-7,28,42,33,-7,-8
Cc1cc(C)n(CCN(C)C(=O)C2CCC(=O)N(CCN3CCOCC3)C2)n1 (stereo unspecified),-1,1,-9,-4,-7,-12
Cc1cccc(C(=O)OCC(=O)Nc2nnc(-c3ccccc3)o2)c1O,98*,-14,9,0,u,x
CCn1nc(C)c(CNC(=O)c2ccc(OC3CCN(Cc4ccccn4)CC3)cc2)c1C,-2,7,13,2,-4,-1
COc1ccccc1Nc1ccc(NC(=O)c2cccc([N+](=O)[O-])c2C)cc1,9,24,36,29,-5,7
Cc1c(C)n2c(SCC(=O)NCc3ccc4c(c3)OCO4)nnc2[nH]c1=O,-1,-9,-7,-12,-3,x
Cc1cc(/C=C2\SC(N)=NC2=O)c(C)n1-c1ccc(F)cc1,7,-4,-2,-20,-5,8
CC(C)COC(=O)c1cccc2c1-c1ccccc1/C2=N\O,74*,26,8,34,-6,-25
CC[C@H]1OC(=O)C[C@@H](O)[C@H](C)[C@@H](O[C@@H]2O[C@H](C)C[C@H](N(C)C)[C@H]2O)[C@@H](CC=O)C[C@@H](C)C(=O)C=C[C@]2(C)O[C@H]2[C@@H]1C,111*,x,x,x,x,x
CCN(CC)c1ccc(C(=O)OCc2cc(=O)oc3cc(O)ccc23)cc1,51*,-6,1,10,0,-2
CCC(C)(C)NC(=O)c1ccc(S(=O)(=O)N2CCCCCC2)cc1,-3,-1,15,26,3,-9
O=C1/C(=C/c2ccc(N3CCOCC3)o2)SC(=Nc2ccccc2)N1CCc1c[nH]c2ccccc12,25,12,28,5,1,142*
Cc1cc(C)c2[nH]c(O)c(N=Nc3ccc(C(=O)O)cc3)c2c1,74*,-7,-7,-12,0,5
Cc1nn(Cc2ccccc2Cl)c2sc(C(=O)Nc3ccccc3N3CCOCC3)cc12,60*,22,4,18,25,6
O=C(c1ccc(Cl)cc1)N1CCN(c2ccnc3cc(Cl)ccc23)CC1,-4,x,x,x,99*,-5
CCN(C(=O)CSc1nc2cc(S(=O)(=O)N(CC)CC)ccc2n1CC)C1CCS(=O)(=O)C1 (stereo unspecified),x,5,-1,5,x,36
CC1CCC(N2CCN(C(=O)c3ccccc3F)CC2)CC1 (stereo unspecified),-2,-3,-3,8,-3,4
COc1ccc(NC(=O)CSc2nnc(NC(=O)C3CCC3)s2)c(OC)c1,2,6,-1,-11,-6,-1
